ABHD5 PLIN5 PPI = blocks binding of human ABHD5 to perilipin-5 | Q00G26+Q8WTS1 | Split G. princeps luciferase complementation, luminescence, 4 h | inhibition, % at 4 µM | hit rate 0.78% among 360,000 | AID 602281;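 active means inhibition above the mean inhibition across every tested compound plus 3 SD, cut at about 22% in these data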;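 further: 0% = DMSO only wells and the 100% control is not disclosed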
Target sequence (Q00G26 whole entry, looked up): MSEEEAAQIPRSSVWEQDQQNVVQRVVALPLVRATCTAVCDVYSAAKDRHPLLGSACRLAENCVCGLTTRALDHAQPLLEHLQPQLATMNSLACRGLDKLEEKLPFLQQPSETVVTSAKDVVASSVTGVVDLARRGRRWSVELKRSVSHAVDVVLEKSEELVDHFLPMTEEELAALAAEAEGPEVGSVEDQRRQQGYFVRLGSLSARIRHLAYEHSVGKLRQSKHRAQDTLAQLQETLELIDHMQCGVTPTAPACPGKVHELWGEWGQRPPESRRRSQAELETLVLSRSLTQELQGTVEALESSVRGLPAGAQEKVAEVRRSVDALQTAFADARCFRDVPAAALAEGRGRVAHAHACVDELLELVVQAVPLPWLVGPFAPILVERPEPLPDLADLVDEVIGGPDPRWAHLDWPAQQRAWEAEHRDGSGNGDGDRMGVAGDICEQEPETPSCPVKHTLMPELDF
Target sequence (Q8WTS1 whole entry, looked up): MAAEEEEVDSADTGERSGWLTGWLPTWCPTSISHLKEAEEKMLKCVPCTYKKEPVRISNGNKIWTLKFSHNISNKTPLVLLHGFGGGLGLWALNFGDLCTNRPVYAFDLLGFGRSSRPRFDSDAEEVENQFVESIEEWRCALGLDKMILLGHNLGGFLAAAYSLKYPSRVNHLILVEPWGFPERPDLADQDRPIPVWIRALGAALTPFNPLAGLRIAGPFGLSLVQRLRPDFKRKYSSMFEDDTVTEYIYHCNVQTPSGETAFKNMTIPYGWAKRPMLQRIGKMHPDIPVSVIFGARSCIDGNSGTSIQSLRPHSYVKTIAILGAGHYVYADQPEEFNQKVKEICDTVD
Rce1 inhib = yeast Ras-converting enzyme inhibition. yeast membranes, quenched prenylated peptide cleavage fluorescence. calls only. hit rate 0.27% among 290,000. AID 2563;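 active means fall in fluorescence gain of 50% or more versus controls, with final raw signal at or below 3038400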;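 further: plate controls were neutral control wells for no effect and wells lacking membranes for full effect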
Granule exo inh = lytic granule exocytosis inhibition. TALL-104 LAMP-1 surface exposure, flow cytometry; cells stimulated with thapsigargin and PMA. inhibition, % at 10 µM. hit rate 0.66% among 360,000. AID 651702;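 active means inhibition above about 55%, limit read from the data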
M18AAP inhibitor = PfM18AAP enzyme inhibition | inhibition, % at 7.35 µM | recombinant PfM18AAP, H-Glu-NHMec fluorogenic cleavage | hit rate 1.2% among 290,000;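 active means inhibition above the campaign mean inhibition over all tested compounds plus 3 SD, cut at about 28% in these data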;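 further: 0% = plate median of test compound wells and 100% = 2 mM ZnCl2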
Platelet DG rel = modulates dense granule release in human platelets; hit rate 0.22% among 300,000; human platelet-rich plasma, SFLLRN dense granule ATP release, luminescence; AID 1663; inhibition, %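 (compounds screened at 7.5 µM in platelet-rich plasma)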;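 active means mean replicate score, as percent of positive control, at or above 50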
ABHD5 PLIN5 conf = confirmation of human ABHD5-PLIN5 interaction inhibitors; inhibition, % at 4 µM; shares compounds with ABHD5 PLIN5 PPI; biochemical ABHD5-PLIN5 interaction, luminescence; hit rate 67% among 2,200; in the data active means inhibition above about 23%;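 further: 0% = DMSO vehicle wells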
HNF4 split-luc = active in HNF4 split-luciferase counter-screen for ABHD5-PLIN5 inhibitors | AID 651674 | inhibition, % at 4 µM | HNF4 dimerization, luminescence, biochemical | hit rate 77% among 2,200 | shares compounds with ABHD5 PLIN5 PPI;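 active means mean inhibition across replicate wells exceeding the computed hit threshold, cut at about 13% in these data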;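 further: light from luciferase halves that rejoin when HNF4 fusion proteins dimerize; 0% = DMSO only wells and the 100% control is not given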
Exocytosis CP01 = lytic granule exocytosis inhibition; shares compounds with Granule exo inh; inhibition, % at 10 µM; TALL-104 cells, LAMP-1 externalization, flow cytometry; stimulated with PMA plus thapsigargin; AID 651954; hit rate 11% among 1,500; in the data active means inhibition above about 60%;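 further: 0% = stimulated vehicle wells and 100% = unstimulated wells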
The depositor's hits bear a star; i = inactive; x = no result shown. Only some compounds are listed: those with a hit (about 2.6% of all), similar ones and a draw of the others.

SMILES	ABHD5 PLIN5 PPI	Rce1 inhib	Granule exo inh	M18AAP inhibitor	Platelet DG rel	Exocytosis CP01	others
Cc1c(C(=O)OCC(C)C)[nH]c2c1C(=O)CC(c1ccco1)C2 (stereo not given)	28*	i	-1	-15	1	x	ABHD5 PLIN5 conf=6;HNF4 split-luc=8
O=[N+]([O-])c1ccc(-c2cnc(SCc3ccccc3Cl)[nH]2)cc1	-7	i	14	8	-26	x
O=C1C=CC(=O)N1c1ccc2c(c1)Cc1cc(F)ccc1-2	26*	x	29	x	x	x	ABHD5 PLIN5 conf=42*;HNF4 split-luc=71*
CCCCN(CC)C(=O)CSc1nc2n[nH]c(C)c2c(=N)n1-c1cccc(C)c1	3	i	62*	-14	-3	-10
O=C(NCCc1c[nH]c2ccccc12)/C(=C\c1cccs1)NC(=O)c1ccccc1	0	i	-1	-2	2	x
Nc1c(NCCN2CCOCC2)c2ccccc2oc1=O	-5	i	-7	2	15	x
CC(=O)NCC1CCCN(c2nc3nonc3nc2N(C)Cc2ccccc2)C1 (stereo not given)	0	i	-2	-8	-2	x
COc1ccc2noc3c2c1C(=O)c1ccccc1-3	-1	i	88*	x	0	23
Cc1cccc(Nc2nc(NCc3ccco3)c3ccccc3n2)c1	0	i	22	0	2	x
COc1ccc(S(=O)(=O)NCc2cccnc2)c2ccccc12	-21	i	-3	-21	-19	x
COCCn1c(SCC(=O)Nc2ccccc2OC)nc2c(oc3ccccc32)c1=O	8	i	65*	-17	-3	0
CCOC(=O)c1c2c(n(Cc3ccccc3)c1C)C(=O)C(=O)c1ccccc1-2	-34	x	99*	x	x	50
c1cc2c(cc1C1CCCCC1)c1c3n2CCCNC3CCC1 (stereo not given)	27*	i	77*	-4	-38	7	ABHD5 PLIN5 conf=13;HNF4 split-luc=0
CC(=O)Oc1cccc(NC(=O)c2cccc(C(=O)Nc3cccc(OC(C)=O)c3)c2)c1	-3	i	64*	1	-4	-4
O=c1c2c3c(sc2nc(N2CCNCC2)n1CCc1ccccc1)CCCCC3	0	i	60*	-3	-1	11
CCCCn1c(SCC(=O)Nc2cc(C)on2)nc2c1c(=O)n(C)c(=O)n2C	3	i	-11	6	9	x
Cc1ccc(/C=C/C(=O)Nc2nc3ccccc3[nH]2)cc1	3	i	3	-11	-9	x
CC(CC(=O)Nc1ncc([N+](=O)[O-])s1)c1ccccc1 (stereo not given)	5	i	59*	9	x	-9
O=C(CSc1nnc2ccccn12)c1ccc(OC(F)F)cc1OC(F)F	1	i	1	-4	1	x
COc1cccc(N2CCN(c3ncnc4c3[nH]c3ccccc34)CC2C)c1 (stereo not given)	x	i	x	7	23	x
COc1ccccc1C(=O)Nc1nnc(S(=O)(=O)N2CCCCC2)s1	13	i	2	0	-9	x
O=C(NC1CCCC1)C(c1cccs1)N(Cc1ccco1)C(=O)Cn1nnc(-c2cccs2)n1 (stereo not given)	3	i	-1	-30	13	x
CCCCCCCn1c2c(c(=N)c3ccccc31)CCC2	7	i	71*	-2	-1	-9
O=C(Nc1cccc(Cl)c1N1CCCC1)c1ccco1	-7	i	74*	-6	-20	-14
O=C(CSc1nnc(CNC(=O)c2c(F)cccc2F)o1)NCc1ccccc1	0	i	2	5	17	x
SMILES	ABHD5 PLIN5 PPI	Rce1 inhib	Granule exo inh	M18AAP inhibitor	Platelet DG rel	Exocytosis CP01	others
C[C@H](NC(=O)Nc1ccc2c(c1)OCCO2)C(=O)O	6	i	101*	0	11	-16
COC(=O)CCCC1=CC2=CC(=O)C(C)(OC(=O)c3cccs3)C(=O)C2=CN1Cc1ccc2c(c1)OCO2 (stereo not given)	-15	i	-1	x	-2	x
O=C(CCl)N1N=C(c2ccco2)CC1c1ccco1 (stereo not given)	38*	i	-2	-4	-1	x	ABHD5 PLIN5 conf=25*;HNF4 split-luc=22*
CCCCNC(=O)CS(=O)Cc1nc(-c2cccc(C)c2)oc1C (stereo not given)	-4	i	-10	6	21	x
O=C(NCc1ccon1)C1CCC(=O)N(CCc2ccc(Cl)cc2)C1 (stereo not given)	11	i	-3	-4	-1	x
O=c1c2ccccc2sn1-c1ccc(Cl)cc1	48*	x	79*	x	x	104*	ABHD5 PLIN5 conf=76*;HNF4 split-luc=118*
CSc1ccc(C(=O)C2CCCN(C(=O)c3ccc4c(c3)OCO4)C2)cc1 (stereo not given)	-7	i	8	-1	-9	x
COc1ccc(CCN2CCCC(CN(C)Cc3cc(Cl)c(O)c(OC)c3)C2)cc1 (stereo not given)	-3	i	56*	-7	-4	-11
O=C(CN1C(=O)/C(=C\c2cccc(Br)c2)Oc2ccccc21)NCCCN1CCOCC1	29*	i	64*	2	16	96*	ABHD5 PLIN5 conf=17;HNF4 split-luc=5
CCCc1nc2ccccc2c(C(=O)OCC(=O)Nc2c(C)n(C)n(-c3ccccc3)c2=O)c1CC	1	i	-1	-7	-4	x
COc1ccc(S(=O)(=O)N(C(=O)c2ccco2)c2cc3sc(=O)oc3c3ccccc23)cc1	97*	i	83*	7	0	-13	ABHD5 PLIN5 conf=-24;HNF4 split-luc=110*
O=C(Cc1ccccc1)Nc1cccc(NC(=O)c2cccs2)c1	1	i	-14	-7	-1	x
CCOC(=O)c1sc(NC(=O)Cc2ccc(C)cc2)nc1C	-6	i	2	2	1	x
CC(C)c1c(C(=O)N/N=C/c2cccs2)nnn1-c1nonc1N	-3	i	-2	3	-19	x
Fc1cccc(Cc2c(-c3ccco3)nc3ccc(Cl)cn23)c1	75*	x	58*	x	x	-11	ABHD5 PLIN5 conf=21;HNF4 split-luc=53*
CCOc1ccc(C(C)NC(=S)NC2CCCCC2)cc1OCC (stereo not given)	-2	i	4	-1	-30	x
Cc1ccccc1NC(=O)c1nc(S(C)(=O)=O)ncc1Cl	38*	x	79*	-44	-7	28	ABHD5 PLIN5 conf=59*;HNF4 split-luc=85*
O=C1C(Cl)=C(Nc2ccccc2)C(=O)c2ccccc21	4	i	42	6	26	x
Cc1ccc(C(=O)c2c(C)oc3c2C(=O)C(=O)c2ccccc2-3)cc1	51*	i	103*	15	-4	42	ABHD5 PLIN5 conf=84*;HNF4 split-luc=60*
O=C(O)c1ccc(Cl)c(S(=O)(=O)N(Cc2ccccc2)c2ccccc2Cl)c1	-1	i	-6	-8	6	x
Cc1ccccc1CN1C(=O)CS/C1=N/N=C/c1ccco1	0	i	-13	5	11	x
O=S(=O)(NCc1csc(-c2cccnc2)n1)c1ccc(Br)cc1	0	i	-2	7	0	x
C=C1C(=O)[C@]23C[C@H]1CCC2[C@@]1(C)C(C[C@@H]3O)[C@](C)(C(=O)O)C[C@H](O)[C@@H]1O (stereo not given in full)	38*	x	0	x	x	x	ABHD5 PLIN5 conf=38*;HNF4 split-luc=83*

Screening data from PubChem BioAssay.
